# Source: PubChem BioAssay AID1053133 (Broad Institute, 2014)
# The campaign covered roughly 89,000 compounds. About 10 (0.01%) were called active. Inconclusive results (about 10%) are left out. Rule as the data show it: active = activity change below about -37% (passing the limit was not always enough); inconclusive = no clear call, values can overlap the other calls; tested in A549 cells. The list is a sample of the results.
# Assay: Vaccinia orthopox stage-specific inhibition, primary screen, cell-based, single point (AID 1053133)
# Conditions: Vaccinia-infected cells, mCherry/Venus stage reporter fluorescence, stronger effect = lower value, concentration not given here; activity change (Venus): measured here: Venus reporter, other viral stage
SMILES,activity change (Venus),activity change (mCherry)
O=C(Nc1ccccc1)N1C[C@@H]2[C@H](c3ccccc31)[C@H](CO)N2C(=O)c1ccccn1,5.62%,10.2% (inactive)
Cc1ccc(S(=O)(=O)N(C)C[C@@H]2Oc3ccc(NS(=O)(=O)c4ccc(F)cc4)cc3CC(=O)N([C@@H](C)CO)C[C@H]2C)cc1,-2.68%,2.93% (inactive)
COc1ccccc1NC(=O)N[C@H]1CC[C@H](CCn2cc(-c3cccnc3)nn2)O[C@@H]1CO,7.22%,-4.31% (inactive)
COc1ccc(-c2cn(CC[C@@H]3CC[C@@H](NC(=O)CCN4CCCCC4)[C@@H](CO)O3)nn2)cc1,11.2%,5.57% (inactive)
O=C(Cc1ccccn1)N[C@@H]1CC[C@H](CCn2cc(-c3ccc(F)cc3)nn2)O[C@@H]1CO,-0.00768%,11% (inactive)
Cc1ccc(S(=O)(=O)N[C@@H]2CC[C@@H](CCn3cc(C(C)C)nn3)O[C@H]2CO)cc1,2.74%,-0.697% (inactive)
COc1ccc2c3c(n(C)c2c1)[C@H](CO)N(C(=O)c1ccc(F)cc1)CC31CCN(C(C)=O)CC1,7.75%,25% (inactive)
COC(=O)C[C@@H]1CC[C@@H]2[C@H](COc3ccc(NC(=O)Nc4cccc(F)c4)cc3C(=O)N2C)O1,6.13%,6.13% (inactive)
CCNC(=O)[C@@H]1[C@@H](CO)[C@@H]2Cn3c(ccc(C4=CCCCC4)c3=O)[C@@H]2N1Cc1ccccc1F,-3.86%,2.73% (inactive)
O=C(Nc1cc(F)ccc1F)N[C@H]1CC[C@H](CCn2cc(C3CCCC3)nn2)O[C@@H]1CO,-13.1%,-6.78% (inactive)
C[C@H]1CN([C@@H](C)CO)C(=O)c2cc(C3=CCCC3)cnc2O[C@H]1CN(C)C(=O)Nc1ccc(F)cc1,6.92%,7.38% (inactive)
C[C@@H]1CN([C@@H](C)CO)C(=O)c2cc(NC(=O)C3CCCCC3)ccc2O[C@@H](C)CCCCO[C@H]1CN(C)C(=O)Nc1ccc2c(c1)OCO2,1.19%,1.01% (inactive)
CC(C)NC(=O)N1[C@H](C(=O)N2CCc3ccccc3C2)[C@@H](CO)[C@@H]2Cn3c(cccc3=O)[C@@H]21,7.39%,13.3% (inactive)
CCN1[C@@H]2Cn3c(ccc(C4=CCCCC4)c3=O)[C@H]1[C@@H](C(=O)N1CCCCC1)[C@@H]2CO,-4.76%,-0.187% (inactive)
C[C@H]1CN([C@@H](C)CO)C(=O)c2cc(/C=C/c3ccccc3)cnc2O[C@@H]1CN(C)C(=O)NC1CCCCC1,-19.2%,-26.2% (inactive)
CS(=O)(=O)N1CC(=O)N2[C@@H](CO)[C@@H](c3ccc(C#CCC4CCCC4)cc3)[C@@H]2C1,-6.84%,-14.6% (inactive)
